Measured values taken from the supplement of paper PMC6555819.

Legend:
Test in all cases: PBM binding z-score (relative to random genomic background probes); higher = stronger binding; sequences stand for … in GC…GCGATTGACAGCGTAGAATGAAGG
[1] = test system: FXR:RXRa (NR concentration 270 nM, RXRa partner concentration 90 nM)
Outline: (§1)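 Each nuclear receptor dimer, without ligand, was incubated for 1 h on custom Agilent 4×180K protein-binding microarrays. Binding was detected with antibodies against each partner (one per run), and scanned fluorescence was regression-normalized. The binding z-scores are referenced to random human genomic background probes.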

[2] = test system: LXRa:RXRa (NR concentration 270 nM, RXRa partner concentration 90 nM)
Outline: as §1

[3] = test system: LXRa homodimer (NR concentration 270 nM)
Outline: as §1

[4] = test system: LXRb:RXRa (NR concentration 270 nM, RXRa partner concentration 90 nM)
Outline: as §1

[5] = test system: LXRb homodimer (NR concentration 270 nM)
Outline: as §1

[6] = test system: PPARa:RXRa (NR concentration 270 nM, RXRa partner concentration 90 nM)
Outline: as §1

[7] = test system: PPARg:RXRa (NR concentration 180 nM, RXRa partner concentration 90 nM)
Outline: as §1

[8] = test system: PPARg:RXRa 270nM:90nM, anti-RXR (NR concentration 270 nM, RXRa partner concentration 90 nM)
Outline: as §1

[9] = test system: PPARg:RXRa 30nM:10nM, anti-RXR (NR concentration 30 nM, RXRa partner concentration 10 nM)
Outline: as §1

[10] = test system: PPARg:RXRa 90nM:30nM, anti-RXR (NR concentration 90 nM, RXRa partner concentration 30 nM)
Outline: as §1

[11] = test system: PPARg:RXRa DBDmut IVT, anti-RXR (DBD mutation: RXRa K156A/R161A, NR concentration 270 nM, RXRa partner concentration 90 nM)
Outline: as §1

[12] = test system: PPARg:RXRa IVT, anti-PPARg (NR concentration 270 nM, RXRa partner concentration 90 nM)
Outline: as §1

[13] = test system: PPARg DBDmut:RXRa IVT, anti-PPARg (DBD mutation: PPARg1 K132A/R137A, NR concentration 270 nM, RXRa partner concentration 90 nM)
Outline: as §1

[14] = test system: PPARg DBDmut IVT, anti-PPARg (DBD mutation: PPARg1 K132A/R137A, NR concentration 270 nM)
Outline: as §1

[15] = test system: PPARg homodimer (NR concentration 180 nM)
Outline: as §1

[16] = test system: PXR:RXRa (NR concentration 270 nM, RXRa partner concentration 90 nM)
Outline: as §1

[17] = test system: PXR homodimer (NR concentration 270 nM)
Outline: as §1

[18] = test system: RARa:RXR (NR concentration 270 nM, RXRa partner concentration 90 nM)
Outline: as §1

[19] = test system: RARa homodimer (NR concentration 270 nM)
Outline: as §1

[20] = test system: RARb:RXRa (NR concentration 270 nM, RXRa partner concentration 90 nM)
Outline: as §1

Row | Sequence | PBM binding z-score [1] | PBM binding z-score [2] | PBM binding z-score [3] | PBM binding z-score [4] | PBM binding z-score [5] | PBM binding z-score [6] | PBM binding z-score [7] | PBM binding z-score [8] | PBM binding z-score [9] | PBM binding z-score [10] | PBM binding z-score [11] | PBM binding z-score [12] | PBM binding z-score [13] | PBM binding z-score [14] | PBM binding z-score [15] | PBM binding z-score [16] | PBM binding z-score [17] | PBM binding z-score [18] | PBM binding z-score [19] | PBM binding z-score [20]
1 | AGACTGAGGTTATTAAGATCAGGGAATTGCGGTC | 1.39 | 1.31 | 0.0697 | 1.16 | -0.265 | 2.03 | 0.624 | 0.982 | 0.0377 | 0.409 | 0.46 | 0.765 | 0.238 | -0.249 | 0.438 | 1.08 | 0.427 | 1.52 | 0.126 | 1.4
2 | CCTTACGGGTCACTCCAGGTTATGGCATCGGAGT | 4.99 | 7.21 | 1.54 | 4.4 | -0.0375 | 4.24 | 3.15 | 3.76 | 0.907 | 2.67 | 2.6 | 3.76 | -0.451 | -0.505 | 1.71 | 4.55 | 0.182 | 3.46 | 0.437 | 3.78
3 | CTACCAAGGGGAACAAGGTCGTTGATTACTATTC | 0.208 | 0.398 | 0.166 | 1.28 | -0.298 | 1.24 | 0.284 | 0.325 | 0.0626 | 0.258 | 0.796 | 0.857 | -0.93 | 0.266 | 0.795 | 1.46 | 1.29 | 1.16 | -0.123 | 0.601
4 | TCTTGTAGAACAAAGGTTAAGAAAGCCGAAGCCT | 1.11 | 1.68 | -0.0357 | 1.97 | -0.155 | 4.32 | 7.84 | 7.99 | 7.71 | 8.74 | 2.26 | 3.87 | 0.00137 | 0.832 | 0.868 | 1.31 | -0.451 | 2.33 | 0.221 | 1.81
5 | AGTCAAACTTCACTAGGTAACGTAAGATTCAGCT | -0.0326 | -0.0348 | -0.0758 | 0.0812 | 0.248 | 0.271 | 0.504 | 0.268 | 0.187 | 0.101 | 1.97 | 2.66 | 0.854 | 1.24 | 0.579 | -0.238 | 0.241 | -0.00905 | -0.136 | 0.174
6 | AGCTCTAGGTAAAGTTCAGTGAAAGATCGATAGA | 0.591 | 1.3 | 0.886 | 0.579 | -0.0933 | 1.83 | 1.55 | 2.93 | 0.866 | 2.37 | 2.67 | 1.47 | 0.472 | 0.107 | 0.759 | 1.27 | 1.19 | 0.896 | 0.442 | 2.67
7 | TCTTGCAGATCAGCAGGTTAAGAAAGCTGGCCAA | -0.157 | -0.083 | -0.809 | -0.061 | -1.04 | 0.615 | -0.601 | 0.866 | 1.59 | 1.15 | 0.806 | -0.167 | -1.23 | -0.975 | -0.869 | -0.219 | -1.1 | 0.16 | -1.56 | 0.155
8 | AGTCAAAGTTCAGGACGCGGTAACGTAAAGCACG | 3.88 | 3.44 | 1.09 | 1.68 | 0.0515 | 3.08 | 4.39 | 4.71 | 1.96 | 3.51 | -0.435 | 1.23 | -0.53 | -0.304 | 1.62 | 2.37 | 0.876 | 2.21 | 0.353 | 4.19
9 | CAAACTAGGTCACAGAGGTCAAAGGCCGTGCGTA | 7.21 | 6.33 | 6.87 | 5.9 | 1.61 | 6.36 | 10.5 | 8.37 | 7.41 | 8.58 | 8.7 | 8.85 | 6.92 | 3.61 | 5.45 | 6.54 | 10.8 | 7.58 | 2.81 | 5.22
10 | TCAGATAGGTGAAGGTAACTCAGGTACGCAGTCG | 0.487 | 1.73 | -0.148 | 0.791 | -0.21 | 1.32 | 1.01 | 2.26 | 3.97 | 3.01 | 3.31 | 1.87 | 0.193 | -0.0331 | 0.849 | 0.435 | 0.291 | 0.668 | 0.648 | 1.1
11 | CCGACAGGGGCAGAAAGGTTACCATACCATCCGG | 0.56 | 0.716 | -0.132 | 1.04 | -0.954 | 1.95 | 1.47 | 1.96 | 0.381 | 1.32 | -0.112 | 0.0354 | -1.22 | -0.752 | 1.16 | 1.25 | 0.36 | 1.92 | 0.385 | 1.95
12 | TAGTCTAGGTCATTGGGCCAGTATAGTACGCATC | 4.44 | 4.2 | 2.26 | 2.54 | 2.53 | 4.28 | 5.91 | 4.82 | 3 | 4.56 | 5.99 | 6.49 | 2.81 | 2.94 | 3.92 | 1.95 | 0.361 | 2.72 | 1.24 | 3.81
13 | GCTGCTAGGGCAACTGATGGTCAGCTAAAGCTCG | -0.599 | -0.0812 | -0.858 | -0.846 | -0.673 | -0.536 | -0.394 | -0.642 | -1.04 | -0.914 | 2.82 | 1.23 | -0.683 | -1.08 | -0.93 | -0.816 | -0.96 | -0.619 | -1.23 | 1.56
14 | AGTTAAAGTTCAGGACGAGGTAACGTAAAGCACG | 3.69 | 3.97 | 1.7 | 1.91 | 0.474 | 2.83 | 2.49 | 3.2 | 1.18 | 2.14 | -0.314 | 1.18 | 0.861 | 1.1 | 2.09 | 2.95 | 1.51 | 2.66 | 0.705 | 4.06
15 | ATCGGAAGGTCGACGAGGTGAGTATACACCGTTT | 1.65 | 0.953 | -0.358 | 0.827 | -0.58 | 2.18 | 1.06 | 0.751 | -0.112 | 0.452 | -0.35 | 0.996 | 0.22 | -0.4 | 0.248 | 1.38 | -0.0622 | 1.66 | -0.26 | 2.51
16 | GCTGCTAGGTCGGGTTGGTCAGCTAACGGGTACG | -0.105 | -0.0902 | -0.312 | -0.21 | -0.573 | -0.124 | -0.576 | -0.344 | -0.825 | -0.553 | 0.38 | 0.339 | -1.51 | -0.0499 | -0.349 | -0.0179 | -0.16 | -0.157 | -1.16 | 1.16
17 | CCTTACGGGTCACGAGGTTACAGCACGACGAGCG | 7.17 | 4.8 | 0.542 | 4.17 | 0.337 | 6.14 | 7.89 | 6.86 | 3.81 | 5.93 | 4.58 | 5.66 | 2.08 | 2.53 | 5.5 | 5 | 0.46 | 6.67 | 2.1 | 4.71
